AmpC no deterg = qHTS Inhibitors of AmpC Beta-Lactamase (assay without detergent); P00811; AmpC nitrocefin hydrolysis, absorbance 480 nm, 0.0001% Triton; Potency, µM (titrated, usually from 57.1 µM), inactives show at the highest dose activity change, negative = inhibition, most hits filed as inhibitors; hit rate 0.52% among 330,000;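 also: potency is read from the fitted curve at half-maximal effect; plate controls were no compound for no effect and no enzyme for full effect; nearly all actives have a fitted effect of over 20% in size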
Target sequence (P00811 whole entry, looked up): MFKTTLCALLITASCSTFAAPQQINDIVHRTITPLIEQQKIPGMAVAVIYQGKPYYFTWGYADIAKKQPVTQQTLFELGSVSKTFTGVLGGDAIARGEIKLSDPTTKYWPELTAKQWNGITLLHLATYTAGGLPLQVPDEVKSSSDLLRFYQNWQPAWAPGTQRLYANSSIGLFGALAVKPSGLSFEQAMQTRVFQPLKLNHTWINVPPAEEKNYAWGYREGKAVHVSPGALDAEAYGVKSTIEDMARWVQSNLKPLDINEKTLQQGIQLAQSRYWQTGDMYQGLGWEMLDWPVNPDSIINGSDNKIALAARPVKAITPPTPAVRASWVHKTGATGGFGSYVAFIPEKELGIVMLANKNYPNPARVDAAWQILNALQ
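AmpC (5.3 nM in the dispensed reagent) in 20 mM phosphate pH 7.0 with 0.01% (detergent screen) or 0.0001% Triton X-100 was preincubated with compounds for 15 min at room temperature. Nitrocefin was then added from an 800 uM solution, and hydrolysis was followed at 480 nm.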
NS1 function inh = qHTS Assay for Inhibitors of Influenza NS1 Protein Function | Potency, µM (highest dose often 46.1 µM), for inactives: top-dose activity, positive = more growth | AID 2326, 2010 | hit rate 0.4% among 270,000; calls by dose curve; also: potency is read from the fitted curve at half-maximal effect; actives are rising curves; nearly all actives have a fitted effect of over 50% in size
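OD600 was taken as the measure of yeast growth restored by compound in an NS1-expressing S. cerevisiae strain. Cells had been washed out of glucose medium and diluted 1:100 into galactose -URA medium, pH 6.0.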
AmpC detergent = qHTS Inhibitors of AmpC Beta-Lactamase (assay with detergent); P00811; AmpC hydrolysis of nitrocefin, absorbance 480 nm, 0.01% Triton; Potency, µM (top dose mostly 114 µM), for the others: at the highest dose activity change, negative = inhibition, most hits filed as inhibitors; hit rate 0.041% among 370,000; AID 485294, 2010;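 also: potency is read from the fitted curve at half-maximal effect; 0% = no-compound wells and -100% = no-enzyme wells; nearly all actives have a fitted effect of over 25% in size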
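20 mM phosphate pH 7.0 + 0.01% (detergent screen) or 0.0001% Triton X-100; 5.3 nM AmpC reagent; cpd preinc 15 min RT; nitrocefin (800 uM stock) to start; A480 q20 s × 4 min; Activity was normalised to no-enzyme and no-compound control wells.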
Shiga inhibitor = A qHTS for Small Molecule Inhibitors of Shiga Toxin. Vero cells, Shiga toxin protein synthesis inhibition reporter. inhibition, % at 38.7 µM. hit rate 9.2% among 290,000; in the data active = inhibition mostly above about 28%, no sharp cut-off; inactive = mostly below about 43%; also: 0% is about no effect
Cycloheximide cs = Cycloheximide Counterscreen for Small Molecule Inhibitors of Shiga Toxin. cell reporter, cycloheximide protein synthesis inhibition counterscreen. max response, %. hit rate 12% among 300,000. AID 2314, 2010; in the data active = max response mostly above about 13%, no sharp cut-off; inactive = mostly below about 14%; also: read at 38.3 µM for the half of the compounds with a filed dose; 0% is about no effect
Active calls of the source: *; i = inactive; ? = inconclusive; nt = not tested or not shown. This is one part of a sample in which hits are shown more often than they occur. Unless noted, calls follow the shape of the dose curve; as a rule, active = well fitted curve in the direction sought with a large enough effect; inconclusive = small, poorly fitted or top-dose-only effect, or another doubt; inactive = no such curve, though single readings can be large; an effect the other way counts as inactive or inconclusive.

SMILES	AmpC no deterg	NS1 function inh	AmpC detergent	Shiga inhibitor	Cycloheximide cs
Cc1cccc(NS(=O)(=O)c2ccc(C(=O)N3CCCCCC3)cc2)c1C	24%	nt	-13%	nt	nt
CCOC(=O)c1[nH]c2c(c1-c1ccccc1)C(=O)CC(c1ccccc1)C2 (stereo not drawn)	-6%	2%	-3%	54*	41*
COc1ccc(OC)c(S(=O)(=O)N2c3cc(F)ccc3CCC2C)c1 (stereo not drawn)	nt	-11%	0%	28	7
COc1ccccc1NC(=O)Nc1nnc(CC(=O)Nc2ccccc2)s1	-36%	nt	-2%	-33	-2
COc1ccc(Cc2n[nH]c(=S)o2)cc1	44%	6%	1%	-4	-3
CCc1cc2c(=O)oc(-c3ccc(Br)cc3)nc2s1	-14%	5%	2%	-7	7
CN1C(=O)/C(=C\C=C2/CCCN2C)N(C)C1=S	-9%	11%	1%	54	23*
CN(CC(=O)Nc1ccccc1Cl)C(=O)COC(=O)CSc1ccc(Cl)cc1	15%	nt	-2%	nt	nt
Nc1c(N(C(=O)Nc2ccc(Cl)c(Cl)c2)C2CCCC2)c(=O)[nH]c(=O)n1Cc1ccccc1	-13%	8%	-4%	-6	-6
CC(C)(C)c1csc(NC(=O)C2COc3ccccc3O2)n1 (stereo not drawn)	-36%	-2%	2%	87*	42*
O=C(Cn1nnc(-c2cccc(C(F)(F)F)c2)n1)NCc1ccc(F)cc1	nt	nt	-2%	nt	nt
O=C(Nc1nc(-c2ccccn2)cs1)C1CCCC1	-9%	nt	-4%	100*	57*
Cc1ccc(-c2cc(C(=O)Nc3cc(C)ccc3C)[nH]n2)c(O)c1	-32%	18%	-5%	30*	18*
COc1ccc2c(c1)CC(C(=O)Nc1ccc(Br)c(C)c1)CO2 (stereo not drawn)	nt	nt	13%	nt	nt
CN1CCCCC1c1ccc(-c2cccnc2)nc1 (stereo not drawn)	-5%	1%	-6%	-9	16*
COc1ccc2cnn(-c3ccc(C)cc3)c(=O)c2c1OC	0%	-120%	?	153*	102*
C/C(=N\N(c1ccccc1)c1ccccc1)c1ccco1	-27%	nt	3%	-1	5
CC(=O)Nc1cccc(C(=O)OCc2ccccc2)c1	3%	-59%	-8%	74*	27*
NC(=O)C1CCCN(CC(O)COCc2ccc(Cl)cc2)C1 (stereo not drawn)	-10%	-2%	-13%	-6	2
CC(C(=O)NCCc1ccc(Cl)cc1)n1c(=O)c2cccn2c2cccnc21 (stereo not drawn)	1%	?	-11%	-14	-3
CN(C)c1ccc(N2C(=O)CSC2=S)cc1	-47%	22%	-1%	62*	19*
Nc1nc2c(c(=O)[nH]1)CN(c1ccc(S(N)(=O)=O)cc1)CN2	nt	1%	nt	nt	nt
Cc1cccc2nc3ccccc3nc12	-19%	nt	?	46	17*
O=C(Nc1nnc(-c2ccco2)s1)C1CC1	-17%	-8%	?	31*	23*
CC(C)NC(=O)c1ccc(COc2ccc(C(C)(C)C)cc2)o1	75%	-36%	1%	160*	95*
SMILES	AmpC no deterg	NS1 function inh	AmpC detergent	Shiga inhibitor	Cycloheximide cs
Cc1ccc(/C(N)=N/OC(=O)CCc2ccccc2)cc1	-46%	-17%	-6%	91*	33*
O=S(=O)(c1ccc(Cl)cc1)N1CCN(C(=S)Nc2ccccc2F)CC1	-21%	nt	-14%	-4	-3
CCOC(=O)c1c(NC(=O)c2ccn(CC)n2)sc2c1CCC2	18%	5%	-6%	-5	-8
Cc1cc(C(=O)COC(=O)c2ccc(O)cc2)c(C)n1Cc1ccco1	-51%	3%	-11%	66*	67*
Fc1ccccc1/C=N/Nc1nc2ccccc2o1	-11%	-5%	-4%	79*	50*
CCc1nn(CC(=O)NCc2ccc(OC)c(OC)c2)c(=O)c2cc3sc(C)cc3n12	nt	nt	0%	nt	nt
CC(C)C[C@H](NC(=O)c1cc2cc(Cl)ccc2n1C)C(=O)N1CCC(C(=O)O)CC1	-7%	3%	-17%	9	-3
Cc1onc(-c2ccccc2)c1C(=O)Nc1ccncc1	-12%	?	?	-2	3
Cc1ccccc1-c1noc(CNC(=O)c2ccco2)n1	-3%	-2%	-1%	-6	2
Cc1cccc(-c2ccc3ncnc(NCc4cc(C)cs4)c3c2)c1	-40%	nt	-12%	nt	nt
O=C(N/N=C/c1sc2ccccc2c1O)c1cccc2ccccc12	-41%	9%	-1%	40	25*
COC(=O)Cn1nc(C)c2c(C)n(-c3ccccc3)nc2c1=O	nt	nt	-1%	nt	nt
COc1cc2c(cc1OC)CN(c1ccc(-c3ccccc3OC)nn1)CC2	48%	-78%	?	4	-3
CC(=O)c1cccc(NC(=O)CCC2CCCC2)c1	-8%	-169%	-5%	i	25*
O=C(O)c1cn(C2CCCCC2)c2ccccc2c1=O	-8%	-2%	4%	-1	-3
Brc1ccc(-c2nc(-c3ccccn3)no2)o1	-15%	-74%	4%	-6	14*
CCC(C)C(=O)N1CCc2cc(-c3csc(N)n3)ccc21 (stereo not drawn)	-26%	-109%	?	65*	52*
CCCc1cc(-c2ccc3c(c2)COc2c4ccccc4nn2-3)on1	-27%	nt	-2%	nt	nt
CC(NC(=O)C1CCCN(S(=O)(=O)c2cnc[nH]2)C1)c1ccccc1 (stereo not drawn)	-12%	4%	?	-18	-6
O=C(N/N=C/c1ccc(OC(=O)c2ccccc2)cc1)c1cccnc1	-5%	-35%	-8%	-7	-4
Cc1nn(-c2ccccc2)c(Cl)c1CN(C(=O)CCl)c1ccc(Cl)cc1	52%	-38%	?	0	-8
Cc1cc(Nc2cccc(C(=O)O)c2)n2ncnc2n1	2%	-1%	-18%	19*	14*
Cc1c(C(=O)N2CCN(C3CCS(=O)(=O)C3)CC2)oc2ccc(Cl)cc12 (stereo not drawn)	29%	nt	?	nt	nt
COc1cccc(OC)c1-c1nn2c(-c3ccco3)nnc2s1	-27%	-97%	-13%	200*	56*
COc1ccc(C(=O)c2ccc(-c3ccc(OC)cc3)nc2)cc1	-3%	1%	-2%	27	-1
SMILES	AmpC no deterg	NS1 function inh	AmpC detergent	Shiga inhibitor	Cycloheximide cs
CCOC(=O)C1CCN(C2CCN(C(=O)c3oc4c(C)c(C)ccc4c3C)CC2)CC1	179%	3%	3%	82*	19*
COc1cccc2cc(-c3nc4sc5c(c4c(=O)[nH]3)CCC(C(C)(C)C)C5)c(=O)oc12 (stereo not drawn)	nt	nt	-4%	nt	nt
COc1ccc(N=Nc2c(N)n[nH]c2N)cc1	-27%	5%	-1%	45*	27*
O=C(CN1C(=O)CCSc2ccc(S(=O)(=O)N3CCCC3)cc21)Nc1cccc(F)c1	nt	nt	17%	nt	nt
Cc1cc(=O)n(C(C)C(=O)NCc2ccccc2Cl)c2c1c(C)nn2-c1ccccc1 (stereo not drawn)	nt	nt	1%	nt	nt
Cc1sc2nc(COC(=O)c3ccc(O)cc3)[nH]c(=O)c2c1C	14µM*	-2%	3%	-2	-4
CCCCCN(C(=O)NC(=O)Nc1ccc(C)cc1)S(=O)(=O)c1ccccc1	-18%	-10%	-1%	3	20*
